Experimental data reported in PubChem BioAssay AID2314 (National Center for Advancing Translational Sciences (NCATS), 2010).
Where “and” joins values, the source holds several entries; their conditions need not be identical. Equal values may be shown once. In all, about 300,000 compounds went through this assay and about 37,000 (12%) were called active. No stated cut-off is given here; in the data, active means max response mostly above about 13% (no sharp cut-off); inactive means mostly below about 14%. The entries come from a sample that favours actives as a whole.

Assay: Cycloheximide Counterscreen for Small Molecule Inhibitors of Shiga Toxin; further: read at 38.3 µM for the half of the compounds with a filed dose; 0% is about no effect
Conditions: cell reporter, cycloheximide protein synthesis inhibition counterscreen; active compounds read high

| Compound | max response |
| --- | --- |
| O=C(NCc1ccccc1)C(c1ccccc1)N(C(=O)c1csnn1)c1ccc(F)cc1 (stereo not drawn) | -4.47% (inactive) |
| Cc1cc2c(C)nc(N/N=C/c3ccccc3)nc2o1 | 38% (active) |
| COc1ccccc1CCCNC(=O)C1CCC(=O)N(CCN2CCOCC2)C1 (stereo not drawn) | -2.68% (inactive) |
| CC(C)OC(=O)CN1CCN(c2ccc(Cl)cc2)CC1 | -1.75% (inactive) |
| COc1ccc(/C=C(\NC(=O)c2ccccc2)C(=O)NCCN2CCOCC2)cc1OC | -1.94% (inactive) |
| c1ccc(-n2nc3ccccc3n2)cc1 | 10.4% (inactive) |
| O=C(Nc1ccccc1)c1cc2ccccc2[nH]1 | 42.1% (active) |
| O=C(NC1CC1)C(Cc1ccccc1)NS(=O)(=O)c1ccccc1F (stereo not drawn) | -2.2% (inactive) |
| O=C(N/N=C\c1ccc(-c2ccc(Cl)c(Cl)c2)o1)C(=O)N1CCCC1 | -1.36% (inactive) |
| O=C(c1ccccc1)N1N=C(c2ccccc2O)CC1c1ccc(Br)cc1 (stereo not drawn) | 3.47% (inactive) |
| CCOC(=O)NNc1cc(C(F)(F)F)ccn1 | -0.89% (inactive) |
| Cc1cccc(C)c1NC(=O)C1(C)c2cccc[n+]2CC(=O)N1Cc1cccs1 (stereo not drawn) | -1.89% (inactive) |
| Cc1ccc(CNC(=O)C2(C(F)(F)F)C/C(=C\Cc3ccccc3)CCCO2)o1 (stereo not drawn) | -3.33% (inactive) and -3.22% (inactive) |
| Cc1cc(N/N=C/c2ccccc2F)c2ccccc2n1 | -1.58% (inactive) |
| C=CCOc1ccc(/C=C2/C(=O)ON=C2C)cc1OCC | -0.862% (inactive) |
| CC(C)CN(CC(C)C)CC(O)CN(c1ccccc1)S(=O)(=O)c1ccccc1[N+](=O)[O-] (stereo not drawn) | 3.27% (inactive) |
| COc1ccc(/C=N/N(C)C2=NS(=O)(=O)c3ccccc32)cc1OC | -4.65% (inactive) |
| CNC(=O)CSc1nnc(CCc2ccccc2)n1-c1ccccc1 | 1.1% (inactive) |
| Cc1ccccc1-n1c(C)cc(/C=N/NC(=O)c2ccc(CN3CCOCC3)cc2)c1C | 1.39% (inactive) |
| COCCCn1c2nc3ccccc3nc2c2c(=O)n(Cc3ccc(Cl)cc3)c(C)nc21 | 1.89% (inactive) |
| CCOc1ccccc1Nc1ccc2nonc2c1[N+](=O)[O-] | -3.05% (inactive) |
| COc1ccc(C)cc1S(=O)(=O)NCCc1ccccc1 | -1.77% (inactive) |
| O=C(c1ccc(Cl)cc1)c1cnc(Nc2ccccc2)s1 | 8.33% (inactive) |
| COc1cccc(-c2cc(=O)c3cc(NC(=O)c4ccc(C)cc4)ccc3[nH]2)c1 | -0.33% (inactive) |

| Compound | max response |
| --- | --- |
| O=C(Nc1nsc(-c2ccccc2)n1)c1ccncc1 | 15.5% (active) |
| Cc1oc2nc(SCC(=O)Nc3ccc(S(N)(=O)=O)cc3)nc(NC(=O)c3ccccc3)c2c1C | -2.02% (inactive) |
| Cc1cc(O)c(C(=O)/C=C/c2c(F)c(F)c(F)c(F)c2F)c(=O)o1 | 35.8% (active) |
| CC1CCN(C(=O)/C(=C\c2ccccc2F)NC(=O)c2ccccc2)CC1 | 8.12% (inactive) |
| CN(c1cccc(NC(=O)c2ccc(CN3CCc4ccccc4C3)cc2)c1)S(C)(=O)=O | -1.55% (inactive) |
| Cc1cccc(N(CC(=O)Nc2ccc(-c3nc4ccc(C)cc4s3)cc2)S(C)(=O)=O)c1 | 43% (active) |
| Cc1ccc(NN=C2C(=O)OC(C)(C)OC2=O)c(C)c1 | 52% (active) |
| Cc1nn(Cc2ccc(C(=O)N3N=C(C(F)F)CC3(O)C(F)F)cc2)c(C)c1[N+](=O)[O-] (stereo not drawn) | -2.42% (inactive) |
| O=C(NCc1ccco1)C(c1ccncc1)N(C(=O)Cn1nnc2ccccc21)c1ccccc1 (stereo not drawn) | -1.7% (inactive) |
| CC1C(=O)Nc2ccccc2N1C(=O)c1ccc(F)cc1F (stereo not drawn) | 1.08% (inactive) |
| CC(C)c1ccc(C(=O)NCCCc2ccccc2)cc1 | 46.9% (active) |
| COC(=O)c1ccc(CN2C(=O)NC(c3ccccc3)(c3ccccc3)C2=O)o1 | -8.22% (inactive) |
| O=C(CSc1ccc(-c2ccccc2)nn1)NCC1CCCO1 (stereo not drawn) | 8.54% (inactive) |
| CCc1[nH]nc(C(=O)N2CCCC(CO)(Cc3ccc(F)cc3F)C2)c1C (stereo not drawn) | -3.79% (inactive) |
| CC(C)COP(=O)(c1ccc(N(C)C)cc1)C(Nc1ccccc1)c1cccnc1 (stereo not drawn) | -7.16% (inactive) |
| CCOc1ccc(/C=N/NC(=O)CSc2ccccn2)cc1O | 1.88% (inactive) |
| CC1(c2ccccc2)CC(C)(C)N(C(=O)c2cc([N+](=O)[O-])cc([N+](=O)[O-])c2)c2ccccc21 (stereo not drawn) | -4.42% (inactive) |
| CCOC(=O)C(C)n1cnc2sc(C)c(C)c2c1=O (stereo not drawn) | -0.534% (inactive) |
| Cc1cccc(N=Nc2c(O)[nH]c3ccc(F)cc23)c1 | 49% (active) |
| CC(NC(=O)C1CCCN(S(=O)(=O)c2ccc(-n3cnnn3)cc2)C1)c1ccc(F)cc1 (stereo not drawn) | 1.89% (inactive) |
| Cc1cc(NS(=O)(=O)c2ccc(NC(=O)C(C)Oc3cccc(C)c3C)cc2)nc(C)n1 (stereo not drawn) | -0.471% (inactive) |
| CCOC(=O)c1oc2ccccc2c1NC(=O)c1cccs1 | -3.1% (inactive) |
| COc1ccc(C2=NOC3(CC(=O)N(c4ccc(C)cc4)C3=O)C2)cc1 (stereo not drawn) | 14.2% (inactive) |
| COc1ccc(OC)c(S(=O)(=O)Nc2cccc(-c3ccc4nncn4n3)c2)c1 | -3.34% (inactive) |

| Compound | max response |
| --- | --- |
| CC(=O)N(C)c1ccc(NC(=O)Nc2cccc3ccccc23)cc1 | 33% (active) |
| Nc1ccc(C(=O)NCc2ccccc2)cc1 | -1.11% (inactive) |
| Cc1cc(=O)[nH]c(SCC(=O)N2c3ccccc3CC2C)n1 (stereo not drawn) | 1.01% (inactive) |
| CCCn1nnc(NC(=O)COc2ccc(CC)cc2)n1 | 3.91% (inactive) |
| COc1cccc(NC(=O)CN(C)CC(=O)Nc2ccc3c(c2)CCC3)c1 | 4.53% (inactive) |
| Cc1noc(C)c1-c1ccc2ncnc(NCc3ccc(F)c(F)c3)c2c1 | -5.05% (inactive) |
| COc1ccccc1-c1nnc(NC(=O)c2ccc3ncsc3c2)o1 | 66.2% (active) |
| O=C(c1ccc(F)cc1)N1CCCC(c2nc(-c3cccs3)no2)C1 (stereo not drawn) | 20.3% (inactive) |
| COc1ccc(/C=C/C(=O)Nc2ccc(C34CC5CC(CC(O)(C5)C3)C4)cc2)cc1OC | 36.8% (active) |
| COc1cccc(CNc2nc(C(F)(F)F)nc3ccccc23)c1 | -1.53% (inactive) |
| COC(=O)c1ccc(NC(=O)CSc2nnc(-c3ccncc3)n2C)cc1 | 0.526% (inactive) |
| CC(=O)Nc1ccc(CN2CCC(Oc3ccc(C(=O)N4CCCC4)cc3)CC2)cc1 | -0.693% (inactive) |
| Cc1sc2nc(SCC(N)=O)n(C)c(=O)c2c1C | -2.39% (inactive) |
| Fc1ccc(CSc2nnc(-c3cc4c(s3)-c3ccccc3CC4)o2)cc1 | 1.49% (inactive) |
| O=C(Nc1ccc([N+](=O)[O-])cc1)C1(c2ccccc2)CCOCC1 | -3.32% (inactive) |
| CCn1c(Cc2cccs2)nnc1SCC(=O)c1ccc(C)cc1 | 35.4% (active) |
| COc1cc(OC)cc(C(=O)NCCCn2ccnc2)c1 | -2.01% (inactive) |
| Cn1c(=O)[nH]c(=O)c2c1[nH]c(=S)n2Cc1ccccc1 | -6.84% (inactive) |
| Cc1cc(NS(=O)(=O)c2ccc(NC(=S)NC(=O)c3ccc(F)cc3Cl)cc2)no1 | -1.71% (inactive) |
| CC1(C)C2CCC1(CS(=O)(=O)NCCc1c[nH]c3ccccc13)C(=O)C2 (stereo not drawn) | -4.31% (inactive) |
| Cc1cc(C2=NNC(=Nc3ccc(S(=O)(=O)N4CCOCC4)cc3)SC2)c(C)n1CC1CCCO1 (stereo not drawn) | 19.4% (inactive) |
| Cc1cccc(NC(=O)COc2ccc(Br)cc2C)n1 | 42.7% (active) |
| CN1C2CCC1CC(NC(=O)c1ccc([N+](=O)[O-])cc1)C2 (stereo not drawn) | -3.99% (inactive) |
| CCN(CC)CCCNC(=O)c1ccc2c(=O)n(Cc3ccc4c(c3)OCO4)c(=S)[nH]c2c1 | 5.61% (inactive) |

| Compound | max response |
| --- | --- |
| O=C(Nc1ccc(F)cc1F)N1CCCN(CCOc2ccccc2)CC1 | -1.88% (inactive) |
| O=S(=O)(N/N=C\c1cccn1-c1ccccc1)c1ccc2ccccc2c1 | -3.05% (inactive) |
| COc1ccc(NC(=O)CCCC(=O)c2ccccc2)cc1 | 12% (inactive) |
| CCn1cc(C(=O)Nc2cc(C)ccc2C)c(=O)c2ccc(C)nc21 | 7.8% (inactive) |
| CCCCn1c(-c2cccc(C)c2)nc2cc3[nH]c(=O)c(C(C)C)nc3cc21 | 8.65% (inactive) |
| CCOC(=O)NNC(=O)c1ccc(Cl)cc1 | 6.53% (inactive) |
| Cc1ccc(C2SCC(=O)N2c2ccccc2)cc1 (stereo not drawn) | 16.9% (active) |
| COc1ccc(NC(=S)NCCNC(C)=O)cc1 | 0.644% (inactive) |
| O=C(COc1ccc(Cl)cc1)Nc1ccccc1CO | 19.6% (active) |
| CC(=O)N1C(C)c2ccccc2C(C)(C)CC12CCCCC2 (stereo not drawn) | -1.42% (inactive) |
| O=C(CSc1nnnn1C1CCCC1)Nc1ccc2c(c1)OCCO2 | 20.7% (active) |
| O=C(Nc1cccc(Cl)c1)OCc1ccccn1 | 26.4% (inactive) |
| O=C(Nc1ccc(S(=O)(=O)N2CCCCC2)cc1)c1cnccn1 | -3.02% (inactive) |
| Cn1ncc(Br)c1C(=O)NC1CCCC1 | -6.23% (inactive) |
| COc1ccc(C(=O)Nc2ccc(CN3CCOCC3)cc2)cc1 | 21.3% (inactive) |
| CC1CC(C)CN(C(=O)CCNC(=O)Cn2cnc3ccccc3c2=O)C1 (stereo not drawn) | -4.79% (inactive) |
| Brc1ccccc1C1Nc2cccc3cccc(c23)N1 | -2.34% (inactive) |
| CCc1ccc(OCC(=O)NCC(c2ccc(Cl)cc2)N2CCCCC2)cc1 (stereo not drawn) | -2.84% (inactive) |
| CCn1c(SCC(=O)Nc2ccc(S(=O)(=O)Nc3onc(C)c3C)cc2)nnc1-c1ccccc1 | 5.03% (inactive) |
| O=C(COC(=O)c1ccc(S(=O)(=O)N2CCc3ccccc3C2)cc1)NC(=O)NCc1ccco1 | 6.51% (inactive) |
| Cc1ccc(NC2CCCN(C(=O)CCc3cn[nH]c3)C2)cc1C (stereo not drawn) | 2.58% (inactive) |
